# An excerpt weighted towards active compounds, which were near 15% of everything screened.
# TDP1 cell noCPT: qHTS for Inhibitors of human tyrosyl-DNA phosphodiesterase 1 (TDP1): qHTS in cells in absence of CPT. DT40 Tdp1-/- hTDP1 cells, no CPT, ATP luminescence, 48 h. Potency, µM (series often up to 46.2 µM), without a hit: top-dose activity change, negative = growth inhibition, hits mostly inhibitors. hit rate 15% among 420,000. AID 686978, 2013; further: nearly all actives have a fitted effect of over 55% in size
#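 Luminescent ATP content (CellTiter-Glo) served as the growth readout. Knockout chicken DT40 cells expressing human TDP1 were exposed to compounds without camptothecin for a minimum 48 hr at 37 °C.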
# TDP1 cell CPT: growth inhibition of DT40 Tdp1-/-;hTDP1 cells with camptothecin (screen for TDP1 inhibitors). chicken DT40 Tdp1-/-;hTDP1 cells + 20 nM CPT, ATP luminescence, 48 h. Potency, µM (top dose mostly 46.2 µM), without a hit: at the highest dose activity change, negative = growth inhibition, hits mostly inhibitors. hit rate 12% among 420,000; further: nearly all actives have a fitted effect of over 55% in size
#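 Chicken DT40 Tdp1-/- cells complemented with human TDP1, 400 cells/well, exposed to compounds plus 20 nM camptothecin for at least 48 h at 37 C; viability read as ATP content by CellTiter-Glo luminescence.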
# ELG1 repair inh: ELG1-dependent DNA repair inhibition. HEK293T ELG1-luciferase reporter, luminescence, 16 h; DNA damage induced by 5-fluorouridine. Potency, µM (titrated, usually from 46.1 µM), for the others: at the highest dose activity change, negative = inhibition, hits mostly inhibitors. hit rate 2.3% among 330,000. AID 504467; further: nearly all actives have a fitted effect of over 55% in size
#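 DMSO vehicle served as the neutral condition. Each well held 2,000 cells given 5-fluorouridine plus compound; after 16 hr at 37 °C/5% CO2, ONE-Glo was added and luciferase measured 30 min later.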
# RORg inh: ROR gamma (mouse) transcription inhibition; P51450; Drosophila S2 Gal4-RORgamma UAS-luciferase reporter, 20 h; Potency, µM (titrated, usually from 53.6 µM), for inactives: at the top dose activity change, negative = inhibition, hits mostly inhibitors; hit rate 5.4% among 310,000; further: nearly all actives have a fitted effect of over 60% in size
# Target sequence (P51450 whole entry, looked up, the tested form may be a part): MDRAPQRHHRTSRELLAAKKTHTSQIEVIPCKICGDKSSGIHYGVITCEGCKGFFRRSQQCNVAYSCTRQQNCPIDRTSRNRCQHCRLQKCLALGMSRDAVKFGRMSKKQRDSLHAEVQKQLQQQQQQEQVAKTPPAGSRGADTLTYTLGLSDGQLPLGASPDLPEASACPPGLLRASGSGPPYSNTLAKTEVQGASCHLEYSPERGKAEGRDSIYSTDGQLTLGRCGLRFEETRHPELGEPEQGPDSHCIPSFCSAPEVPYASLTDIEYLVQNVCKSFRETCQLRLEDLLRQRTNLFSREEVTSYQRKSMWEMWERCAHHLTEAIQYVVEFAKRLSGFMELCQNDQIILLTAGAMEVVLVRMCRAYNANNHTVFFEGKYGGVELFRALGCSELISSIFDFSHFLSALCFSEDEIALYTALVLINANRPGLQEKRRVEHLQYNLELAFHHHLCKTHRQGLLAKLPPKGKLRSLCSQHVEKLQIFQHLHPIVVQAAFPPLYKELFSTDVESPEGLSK
#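 Read-out: Photinus luciferase luminescence; inhibitors lower reporter signal. Insect Schneider cells with Gal4-ROR gamma fusion under metallothionein promoter, UAS reporter; 700 uM final copper sulfate induction, 20 hr, ambient temperature.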
# VP16 counter: inhibits Gal4-VP16 luciferase reporter, ROR gamma counter-screen | Drosophila S2 Gal4-VP16 UAS-luciferase, luminescence, 20 h | Potency, µM (series often up to 53.6 µM), for the others: top-dose activity, negative = inhibition, hits mostly inhibitors | hit rate 3.5% among 310,000 | AID 2546;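 further: Gal4-VP16 expression switched on by copper sulfate through the metallothionein promoter; nearly all actives have a fitted effect of over 50% in size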
# ALOX12 inh: inhibitors of human 12S-lipoxygenase ALOX12. P18054. hit rate 1.1% among 580,000. purified 12hLO, xylenol orange hydroperoxide absorbance. Potency, µM (doses to about 108 µM), for the others: at the top dose activity change, negative = inhibition, actives largely listed as inhibitors
#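 Purified human 12hLO at 150 nM in 25 mM Hepes, 0.01% Triton X-100, pH 7.0, preincubated 15 min at room temperature with compound. Reaction started with 40 uM arachidonic acid, 30 min at room temperature. Hydroperoxide measured by Fe-xylenol orange, 573/405 nm absorbance ratio.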
# * hit, by the source's call; ? = inconclusive; / = no result given; [ ] = dose if it differs, or a comment. The call rests on the fitted dose curve; in most records, active means well fitted curve in the direction sought with a large enough effect; inconclusive means small, poorly fitted or top-dose-only effect, or another doubt; inactive means no such curve, though single readings can be large; an effect the other way counts as inactive or inconclusive. On the % scale 0 is the no-effect control and ±100 the full control effect; potency means the concentration at half of the fitted maximal effect.
SMILES,TDP1 cell noCPT,TDP1 cell CPT,ELG1 repair inh,RORg inh,VP16 counter,ALOX12 inh
Cc1cccc(NC(=S)NC(=O)c2ccc(Br)o2)c1C,-22%,-8%,?,3.5µM*,?,?
CC(C)CNC(=O)C1COC2(CCN(C(=O)c3ccc(F)cc3)CC2)N1C(=O)c1ccccc1 (configuration not stated),/,/,/,/,/,16%
C[C@H](CO)N1C[C@H](C)[C@@H](CN(C)C(=O)Nc2ccccc2)Oc2c(NC(=O)Nc3ccc(C(F)(F)F)cc3)cccc2C1=O,?,13µM*,?,/,/,?
Cc1nc2nc(NCc3ccccc3)[nH]n2c(=O)c1CCC(=O)Nc1ccc2ccccc2c1,/,/,/,/,/,-4%
Cc1csc(NC(=O)CSc2nnc(Cn3c(=O)sc4ccccc43)n2-c2ccccc2)n1,-100%,7.3µM*,?,2%,3%,379%
c1cc(-c2cc3c(ccn3Cc3ccncc3)c(N3CCOCC3)n2)c2[nH]ncc2c1,/,/,/,/,/,19%[176 µM]
Cc1cc(C)n2nc(/C(C#N)=C/c3ccccn3)c(C#N)c2n1,9.2µM*,?,-10%,-34%,-21%,?
COc1ccc(Br)cc1/C=C/C(=O)Nc1ccc2ccccc2c1,?,?,-9%,36%,-9%,-8%
Cc1ccccc1-n1cnc2cc(NCc3cccs3)ccc21,23µM*,?,1%,?,-8%,0%
CCCNC(=O)c1cccc(NC(=O)Nc2ccccc2)c1,/,/,/,/,/,22%
Cc1cc(C)c2[nH]c(C)c(CN3CC4(C)CC3CC(C)(C)C4)c(=O)c2c1 (configuration not stated),/,/,/,/,/,-47%
Cc1cnc(NC(=O)c2nn(CC(C)C)c(=O)c3ccccc23)s1,/,/,/,/,/,12%
Cc1ccc(NC(=O)C2C(c3ccccc3)C=CC(c3ccccc3)C2C(=O)O)cc1 (configuration not stated),21µM*,29µM*,-4%,?,-3%,0%
COc1ccc(CCNC(=O)c2ccc3c(c2)CCN3S(=O)(=O)c2ccccc2)cc1OC,?,16µM*,/,/,/,-15%
COc1cc(CNC(=O)c2ccc3nc(Cc4ccccc4F)oc3c2)cc(OC)c1OC,/,/,/,/,/,8%
COc1cn(CC(=O)Nc2ccc(C(F)(F)F)cc2)c(CN2CCN(C(C)=O)CC2)cc1=O,/,/,/,/,/,37%
C[C@@]12C(=O)Nc3cc(Cl)ccc3C(=O)N1[C@H]1c3cc(Cl)ccc3OC[C@@H]1[C@@H]2c1ccccc1,?,18µM*,1%,/,/,-2%
COc1cccc(/C=N/n2c(-c3n[nH]c4c3CCC4)n[nH]c2=S)c1O,?,-4%,-5%,?,-21%,40µM*
COc1ccc(-c2noc(CCC(=O)NC3CCCC3)n2)cc1,?,-26%,-1%,12%,-6%,28%
CNS(=O)(=O)c1ccc(CN2CCCC3(C2)CN(C)C(=O)O3)cc1 (configuration not stated),/,/,/,/,/,11%
Cc1onc(-c2ccccc2)c1C(=O)Nc1sc2c(c1C#N)CCC2,?,29µM*,?,17%,0%,?
COc1cc(OC)c(OC)cc1/C=C/c1cc(C(=O)O)c2ccccc2n1,-1%,9%,16%,-13%,2%,-16%
O=C(c1ccccc1F)N1CCN(c2cccc(C(F)(F)F)c2)CC1,16µM*,?,2%,0%,-1%,-28%
COc1cc(/C=N\NC(=O)c2sc(N)nc2C)cc(OC)c1OC,13µM*,?,-11%,1%,0%,0%
C=CCOC(=O)N1CCC2CC1c1c(-c3ccc(C(F)(F)F)cc3)cccc12 (configuration not stated),?,23µM*,/,/,/,-9%
N#Cc1ccc(C(=O)NC2CCN(C(=O)N3CC4CC(C3)[C@H]3CCCC(=O)N3C4)CC2)cc1 (some centres not stated),/,/,/,/,/,24%
CCN1CCN(CCCNC(=O)c2cnn(-c3ccc(C)cc3)c2C2CCN(C(=O)OC(C)(C)C)CC2)CC1,?,?,/,/,/,-8%

# Screens (PubChem)
